# According to PubChem BioAssay AID608 (Sanford-Burnham Center for Chemical Genomics, 2007):
# Among all 3,800 compounds or so, about 50 (1%) were called active. The rule behind the calls is not given here. The list shows a part of the results. Entries with a potency or affinity are not part of this list.
# Target: Peptidyl-prolyl cis-trans isomerase FKBP1A (Homo sapiens) (UniProt P62942)
# Experiment: FKBP12 binders, biophysical, NMR detection (AID 608)
# Conditions: NMR binding, purified FKBP12
# Chain of Peptidyl-prolyl cis-trans isomerase FKBP1A (Homo sapiens) (P62942 whole entry, looked up): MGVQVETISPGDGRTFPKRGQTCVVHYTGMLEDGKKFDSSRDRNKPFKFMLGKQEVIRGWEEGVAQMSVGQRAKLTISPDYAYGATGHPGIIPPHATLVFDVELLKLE
row,Compound,outcome
1,O=C(Nc1ccc(OCC(=O)N2CCOCC2)cc1)c1cccnc1,inactive
